Results filed as inconclusive are left out. Where a call stands in place of a potency, no number is given. Unmarked numbers belong to inactive results. Activity calls are given as the source filed them. Unless noted, calls follow the shape of the dose curve; as a rule, active = well fitted curve in the direction sought with a large enough effect in the repeat runs; inconclusive = weak or mixed curves; inactive = no such curve, though single readings can be large; an effect the other way counts as inactive or inconclusive.
What was measured:
[1] = qHTS assay to identify small molecule agonists of the RXR signaling pathway - cell viability counter screen (AID 1159529); also: nearly all actives have a fitted effect of over 50% in size; also: potency is read from the fitted curve at half-maximal effect
Method in brief: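 Luminescence from CellTiter-Glo (30 min, RT) measured viability in the same wells as the beta-lactamase reporter readout. Cells: GeneBLAzer RXR-alpha HEK 293T, 2% charcoal-stripped FBS. Compound exposure 16 hr, 37 C.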

[2] = qHTS assay to identify small molecule antagonists of the retinoid acid receptor (RAR) signaling pathway - cell viability counter screen (AID 1159551); also: nearly all actives have a fitted effect of over 35% in size
Method in brief: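 Cells (C3RL4) are plated, incubated overnight, dosed with compound in DMSO, then given retinol at 1 uM final. After 6 h at 37 C, CellTiter-Glo is added and luminescence read following 30 min at room temperature.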

[3] = qHTS assay to identify small molecule antagonists of the retinoic acid receptor (RAR) signaling pathway (AID 1159552; also: nearly all actives have a fitted effect of over 50% in size)
Method in brief: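 Luminescence from a RARE luciferase reporter in C3RL4 cells served as read-out. Cells received compounds together with 1 uM final retinol and incubated 6 hr at 37 C before detection reagent was added for 30 min at room temperature.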

[4] = qHTS assay to identify small molecule agonists of the retinoic acid receptor (RAR) signaling pathway (AID 1159553); also: potency is read from the fitted curve at half-maximal effect
Method in brief: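 Seed C3RL4 reporter cells at 1,000 per well and incubate overnight at 37 C. Add compounds in DMSO, incubate 6 hr. Add luciferase reagent, wait 30 min at room temperature, read luminescence.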

[5] = qHTS assay to identify small molecule antagonists of the estrogen related receptor (ERR) signaling pathway from Tox21 library - cell viability counter screen (AID 1224834); also: nearly all actives have a fitted effect of over 30% in size
Method in brief: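 ERR cells, 2,000/well; 6 h settle at 37 C/5% CO2; pin-tool compound transfer in DMSO; 17.5 h at 37 C; CellTiter-Fluor, 30 min; fluorescence intensity.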

[6] = target: Luciferin 4-monooxygenase (Photinus pyralis) (UniProt P08659); test: qHTS assay to identify small molecule inhibitors of firefly luciferase (AID 1224835); also: nearly all actives have a fitted effect of over 25% in size; also: potency is read from the fitted curve at half-maximal effect
Chain of Luciferin 4-monooxygenase (Photinus pyralis) (P08659 whole entry, looked up): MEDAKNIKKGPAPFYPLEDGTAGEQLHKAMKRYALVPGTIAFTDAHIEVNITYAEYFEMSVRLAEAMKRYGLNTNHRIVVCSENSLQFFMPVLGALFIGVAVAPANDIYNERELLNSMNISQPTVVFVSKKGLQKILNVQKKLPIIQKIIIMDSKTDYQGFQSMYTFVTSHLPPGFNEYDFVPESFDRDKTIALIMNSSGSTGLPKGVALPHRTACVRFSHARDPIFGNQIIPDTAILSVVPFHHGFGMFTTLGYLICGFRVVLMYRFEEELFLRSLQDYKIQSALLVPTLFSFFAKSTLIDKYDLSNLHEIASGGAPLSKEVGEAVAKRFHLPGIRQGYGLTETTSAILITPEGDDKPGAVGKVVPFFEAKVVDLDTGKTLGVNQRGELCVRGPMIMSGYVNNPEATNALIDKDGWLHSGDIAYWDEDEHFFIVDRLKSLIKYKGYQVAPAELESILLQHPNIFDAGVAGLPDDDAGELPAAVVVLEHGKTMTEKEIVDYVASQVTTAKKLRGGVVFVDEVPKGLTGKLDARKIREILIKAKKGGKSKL
Method in brief: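 Inhibition of purified Photinus luciferase is measured by luminescence. Substrate levels (D-luciferin, ATP) sit at their KM values. Each compound is tested in a concentration series.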

[7] = qHTS assay to identify small molecule agonists of the constitutive androstane receptor (CAR) signaling pathway - cell viability counter screen (AID 1224836); also: nearly all actives have a fitted effect of over 45% in size; also: potency is read from the fitted curve at half-maximal effect
Method in brief: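 Viability read-out: CellTiter-Fluor fluorescence after 23 h compound exposure at 37 C/5% CO2 in double-stable HepG2-CYP2B6-hCAR cells, with PK11195 present at 0.75 uM final; compounds tested in 15-point titration.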

[8] = qHTS assay to identify small molecule antagonists of the constitutive androstane receptor (CAR) signaling pathway - cell viability counter screen (AID 1224837); also: nearly all actives have a fitted effect of over 45% in size; also: potency is read from the fitted curve at half-maximal effect
Method in brief: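 Viability was measured with CellTiter-Fluor in a HepG2 line carrying stably transfected hCAR and a CYP2B6-2.2kb construct. Cells were exposed for 23 hr at 37 C to 15 compound concentrations with 50 nM CITCO as agonist.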

[9] = target: Nuclear receptor subfamily 1 group I member 3 (Homo sapiens) (UniProt Q14994); test: qHTS assay to identify small molecule antagonists of the constitutive androstane receptor (CAR) signaling pathway (AID 1224838);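 also: HepG2 cells stably expressing hCAR with CYP2B6 luciferase reporter stimulated by CITCO; nearly all actives have a fitted effect of over 40% in size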; also: potency is read from the fitted curve at half-maximal effect
Chain of Nuclear receptor subfamily 1 group I member 3 (Homo sapiens) (Q14994 whole entry, looked up): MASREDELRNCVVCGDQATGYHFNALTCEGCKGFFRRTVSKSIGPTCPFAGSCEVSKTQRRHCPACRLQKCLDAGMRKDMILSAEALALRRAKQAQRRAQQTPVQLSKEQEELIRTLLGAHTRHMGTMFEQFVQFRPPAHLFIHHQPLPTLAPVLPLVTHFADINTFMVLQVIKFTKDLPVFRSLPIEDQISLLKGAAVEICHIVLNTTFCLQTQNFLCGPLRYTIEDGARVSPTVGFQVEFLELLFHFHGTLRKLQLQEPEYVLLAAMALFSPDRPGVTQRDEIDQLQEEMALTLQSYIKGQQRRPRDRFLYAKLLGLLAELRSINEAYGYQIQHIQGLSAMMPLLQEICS
Method in brief: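 Antagonist mode used CITCO at a final 50 nM to activate CAR in human hepatoma HepG2 cells carrying stable hCAR and a 2.2 kb CYP2B6 promoter-luciferase construct. Compounds were tested at 15 concentrations over 24 h, with luminescence as the end point.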

[10] = qHTS assay to identify small molecule antagonists of the estrogen related receptor signaling pathway with the pleiotropic PPARgamma coactivator (PGC) from Tox21 10K library - cell viability counter screen (AID 1224840; active = well fitted cell-killing curve with a large enough effect in the repeat runs, not every such curve was filed as active; also: nearly all actives have a fitted effect of over 40% in size)
Method in brief: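 Multiplexed viability counter screen in the PGC/ERR cell line: cells treated with DMSO-dissolved compounds for 17.5 hours at 37 C, then viability measured as CellTiter-Fluor fluorescence.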

[11] = qHTS assay to identify small molecule antagonists of the estrogen related receptor signaling pathway with the pleiotropic PPARgamma coactivator (PGC) from Tox21 10K library (AID 1224841; call rule not given here; also: actives are mostly falling curves and most rising ones were filed inactive; nearly all actives have a fitted effect of over 50% in size; also: potency is read from the fitted curve at half-maximal effect)
Method in brief: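 Steps: plate 2,000 PGC/ERR cells per well; incubate 6 h at 37 C with 5% CO2; transfer compounds from DMSO stocks by pin tool; incubate 18 h at 37 C; add One-Glo; measure luminescence 30 min later.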

[12] = qHTS assay to identify small molecule agonists of the estrogen related receptor signaling pathway with the pleiotropic PPARgamma coactivator (PGC) from Tox21 10K library (AID 1224842); also: nearly all actives have a fitted effect of over 15% in size
Method in brief: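 Luminescence from One-Glo (30 min, room temperature) measured after PGC/ERR cells had 18 h at 37 C with pinned compound (23 nL in DMSO). Cells had been seeded at 2,000 per well and pre-incubated 6 h.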

[13] = target: Nuclear receptor subfamily 1 group I member 3 (Homo sapiens) (UniProt Q14994); test: qHTS assay to identify small molecule agonists of the constitutive androstane receptor (CAR) signaling pathway (AID 1224839); also: series mostly up to about 92 µM; nearly all actives have a fitted effect of over 15% in size
Method in brief: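 Luminescence read-out (ONE-Glo, 30 min, room temperature) from double-stable HepG2-CYP2B6-hCAR cells exposed 24 h to 15-point compound series in presence of 0.75 uM PK11195 final.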

[14] = target: Thyrotropin receptor (Homo sapiens) (UniProt P16473); test: qHTS assay to identify small molecule agonists of the thyroid stimulating hormone receptor (TSHR) signaling pathway (AID 1224843; calls by dose curve; also: nearly all actives have a fitted effect of over 45% in size)
Chain of Thyrotropin receptor (Homo sapiens) (P16473 whole entry, looked up): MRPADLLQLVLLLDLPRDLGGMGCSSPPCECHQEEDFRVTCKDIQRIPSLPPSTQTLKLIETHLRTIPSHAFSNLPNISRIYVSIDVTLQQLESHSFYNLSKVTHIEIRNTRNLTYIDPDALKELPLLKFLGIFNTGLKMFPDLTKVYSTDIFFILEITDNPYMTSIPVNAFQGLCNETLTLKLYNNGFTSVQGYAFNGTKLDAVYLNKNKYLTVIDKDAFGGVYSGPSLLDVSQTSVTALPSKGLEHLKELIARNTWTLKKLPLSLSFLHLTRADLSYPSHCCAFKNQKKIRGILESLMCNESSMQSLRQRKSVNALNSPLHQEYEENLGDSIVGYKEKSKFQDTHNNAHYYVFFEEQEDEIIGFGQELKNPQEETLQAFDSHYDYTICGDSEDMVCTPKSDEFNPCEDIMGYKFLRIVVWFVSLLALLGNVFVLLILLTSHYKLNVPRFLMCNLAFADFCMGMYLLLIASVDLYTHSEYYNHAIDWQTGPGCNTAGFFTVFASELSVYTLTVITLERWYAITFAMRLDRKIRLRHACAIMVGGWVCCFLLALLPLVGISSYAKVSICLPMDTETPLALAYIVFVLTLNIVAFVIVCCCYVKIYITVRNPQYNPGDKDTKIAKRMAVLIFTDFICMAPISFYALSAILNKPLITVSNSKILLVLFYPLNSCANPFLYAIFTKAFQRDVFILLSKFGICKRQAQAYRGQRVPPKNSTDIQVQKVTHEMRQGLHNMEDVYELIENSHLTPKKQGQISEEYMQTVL
Method in brief: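 A cell-based cAMP HTRF format was run in TSHR-transfected HEK293 cells, 800 per well. Treatment: 30 min, room temperature. Detection: 1 h with labelled cAMP and anti-cAMP cryptate. Concentration-response over 15 points, three replicates.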

[15] = qHTS assay to identify small molecule antagonists of the estrogen related receptor (ERR) signaling pathway - cell viability counter screen (AID 1224818); also: series mostly up to about 46 µM
Method in brief: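 ERR cells, 2,000/well; 6 h settle at 37 C/5% CO2; compound pin transfer (DMSO); 17.5 h at 37 C; CellTiter-Fluor, 30 min, fluorescence read.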

[16] = qHTS assay to identify small molecule antagonists of the estrogen related receptor (ERR) signaling pathway (AID 1224819;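 also: luminescence from an ERR-driven luciferase reporter measured with One-Glo reagent; series mostly up to about 46 µM; nearly all actives have a fitted effect of over 50% in size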)
Method in brief: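 qHTS in ERR cells, 2,000/well, 1536 format. Cpd (DMSO) added after 6 h settle, 18 h 37 C. One-Glo luminescence, 30 min RT.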

[17] = qHTS assay to identify small molecule agonists of the estrogen related receptor (ERR) signaling pathway (AID 1224820)
Method in brief: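 Luminescence readout (One-Glo, 30 min RT) from NTP-supplied ERR cell line exposed to compounds for 18 h at 37 C. Cells seeded 2,000 per well and pre-incubated 6 h before pin-tool compound transfer.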

[18] = system: estrogen-related receptor alpha (ERRalpha) with PGC-1alpha coactivator, human; test: qHTS assay to identify small molecule antagonists of the estrogen related receptor signaling pathway with the pleiotropic PPARgamma coactivator (PGC) (AID 1224821; calls by dose curve)
Method in brief: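 PGC/ERR reporter cells; 6 h pre-incubation 37 C/5% CO2; pin-tool compound in DMSO, 18 h 37 C; One-Glo added, 30 min RT; luminescence read. qHTS antagonist mode.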

[19] = qHTS assay to identify small molecule antagonists of the estrogen related receptor signaling pathway with the pleiotropic PPARgamma coactivator (PGC) cell viability counter screen (AID 1224822;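 also: series mostly up to about 46 µM; viability read after 17.5 h compound exposure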)
Method in brief: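 Multiplexed viability counter screen run in PGC/ERR cells treated with compounds for 17.5 h at 37 C; live-cell protease signal measured by CellTiter-Fluor fluorescence.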

[20] = qHTS assay to identify small molecule agonists of the estrogen related receptor signaling pathway with the pleiotropic PPARgamma coactivator (PGC) (AID 1224823)
Method in brief: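 Luminescence readout (One-Glo, 30 min RT) from PGC/ERR cell line treated 18 h at 37 C with pin-tool-delivered DMSO compound solutions; cells plated 6 h before dosing. Quantitative HTS format.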

SMILES	Potency [1]	Potency [2]	Potency [3]	Potency [4]	Potency [5]	Potency [6]	Potency [7]	Potency [8]	Potency [9]	Potency [10]	Potency [11]	Potency [12]	Potency [13]	Potency [14]	outcome [15]	outcome [16]	outcome [17]	outcome [18]	outcome [19]	outcome [20]
CCCCCC/C=C/C=O	inactive	inactive	inactive	inactive	inactive	inactive	inactive	inactive	inactive	inactive	inactive	inactive	–	–	–	–	–	–	–	–
Nc1nc(N)c2nc(CNc3ccc(C(=O)N[C@@H](CCC(=O)O)C(=O)O)cc3)cnc2n1	inactive	inactive	inactive	inactive	inactive	inactive	inactive	inactive	0.0404 µM (active)	inactive	0.114 µM (active)	inactive	inactive	inactive	–	–	–	–	–	–
O=C(O)C(c1ccc(Cl)cc1)c1ccc(Cl)cc1	inactive	inactive	inactive	inactive	inactive	inactive	inactive	inactive	inactive	inactive	inactive	inactive	inactive	inactive	–	–	–	–	–	–
CC(O)C1CCCCC1 (stereo unspecified)	inactive	inactive	inactive	inactive	inactive	inactive	inactive	inactive	inactive	inactive	inactive	inactive	inactive	inactive	–	–	–	–	–	–
CCCc1ccccc1	inactive	inactive	inactive	inactive	inactive	inactive	inactive	inactive	inactive	inactive	inactive	inactive	inactive	inactive	–	–	–	–	–	–
CCOC(=O)CC(=O)c1cc(F)c(Cl)nc1Cl	inactive	inactive	inactive	inactive	inactive	40.9 µM (active)	inactive	inactive	inactive	inactive	–	–	–	–	–	–	–	–	–	–
CC(=O)/C(C)=C/C1C(C)=CCCC1(C)C (stereo unspecified)	inactive	inactive	inactive	inactive	inactive	inactive	inactive	inactive	inactive	inactive	inactive	inactive	inactive	inactive	–	–	–	–	–	–
NC(N)=N/N=C/c1c(Cl)cccc1Cl	inactive	inactive	inactive	inactive	–	inactive	23.7 µM (active)	23.7 µM (active)	inactive	inactive	inactive	inactive	–	–	inactive	inactive	inactive	inactive	inactive	inactive
CC(C(=O)O)c1ccc(C(=O)c2ccccc2)s1 (stereo unspecified)	inactive	inactive	inactive	8.41 µM (active)	inactive	15.5 µM (active)	inactive	inactive	inactive	inactive	–	–	–	–	–	–	–	–	–	–
CC(C)(C)c1cc(CCC(=O)OCC(COC(=O)CCc2cc(C(C)(C)C)c(O)c(C(C)(C)C)c2)(COC(=O)CCc2cc(C(C)(C)C)c(O)c(C(C)(C)C)c2)COC(=O)CCc2cc(C(C)(C)C)c(O)c(C(C)(C)C)c2)cc(C(C)(C)C)c1O	inactive	inactive	inactive	inactive	inactive	inactive	inactive	inactive	inactive	–	–	–	inactive	inactive	–	–	–	–	–	–
CCN(CC)C(C)CN1c2ccccc2Sc2ccccc21 (stereo unspecified)	inactive	inactive	inactive	inactive	inactive	inactive	inactive	inactive	inactive	inactive	–	–	inactive	inactive	inactive	–	–	–	–	–
O=C(O)/C=C/c1cnc[nH]1	inactive	inactive	inactive	inactive	inactive	inactive	inactive	inactive	–	inactive	–	–	inactive	inactive	inactive	–	–	–	inactive	–
Cc1ncsc1CCO	inactive	inactive	inactive	inactive	inactive	inactive	inactive	inactive	inactive	inactive	–	–	inactive	inactive	–	–	–	–	–	–
Cc1cccc(C(C)(C)C)c1O	inactive	inactive	inactive	inactive	inactive	inactive	inactive	inactive	inactive	inactive	–	–	inactive	–	–	–	–	–	–	–
N#Cc1c(F)cccc1F	inactive	inactive	inactive	inactive	inactive	inactive	inactive	inactive	inactive	–	–	–	inactive	inactive	–	–	–	–	–	–
CCCCCCCCCCCCC(=O)O	24.6 µM (active)	inactive	inactive	inactive	inactive	63.5 µM (active)	inactive	inactive	inactive	inactive	–	–	inactive	inactive	–	–	–	–	–	–
Cc1ccc(C(=O)C(C)CN2CCCCC2)cc1 (stereo unspecified)	inactive	inactive	inactive	inactive	inactive	inactive	inactive	inactive	inactive	inactive	inactive	inactive	–	inactive	–	–	–	–	–	–
O=C(Nc1ccccc1)OCC(CN1CCCCC1)OC(=O)Nc1ccccc1 (stereo unspecified)	inactive	inactive	inactive	inactive	inactive	inactive	inactive	inactive	inactive	inactive	–	–	inactive	inactive	–	–	–	–	–	–
Cl/C(=C\n1cncn1)c1ccc(Cl)cc1Cl	inactive	inactive	inactive	inactive	inactive	inactive	inactive	inactive	inactive	inactive	inactive	inactive	inactive	inactive	–	–	–	–	–	–

— PubChem BioAssay (Tox21)
